Test results from PubChem BioAssay (Tox21).
Inconclusive results are not listed. Active and inactive are the calls of the source. The call rests on the fitted dose curve.

target: D(2) dopamine receptor (Homo sapiens) (UniProt P14416); assay: Dopamine D2 receptor (DRD2) small molecule agonists, cell-based qHTS assay (AID 1963594); conditions: HEK293-DRD2 cAMP HTRF, agonist mode, 30 min; series mostly up to 92.4 µM; activation: at the top concentration; further: nearly all actives have a fitted effect of over 35% in size
From the text: National Center for Advancing Translational Sciences [NCATS]
Division of Preclinical Innovation [DPI]
U.S. Environmental Protection Agency [EPA]
National Institutes of Environmental Health Sciences [NIEHS]
National Toxicology Program [NTP]
U.S. Food and Drug Administration [FDA]
DRD2 is the D2 subtype of the dopamine receptor, which is coupled to Gi subtype of G protein-coupled receptor. This G protein-coupled receptor inhibits adenylyl cyclase activity. The DRD2-HEK293 cell line stably expressing D2 dopamine receptor can be used for screening agonists and antagonists of interactions between D2 and its ligands. The Hek293-DRD2 cAMP assay is based on HTRF technology. It measures changes of cAMP accumulation in response to Gi coupled GPCR activation or inhibition.
Tox21 Assay Protocol Summary:
DRD2-Hek293 cells were dispensed at 600 cells/3uL/well in 1536-well white plates using a Multidrop Dispenser. After the assay plates were incubated at a 37 C/5% CO2 incubator for 24 h, 1 uL of Ro20-1724 at final concentration of 0.1 mM was transferred to the assay plate by a Flying Reagent Dispenser. Following Ro20-1724 addition, 23 nL of compound dissolved in DMSO, positive controls or DMSO only was added to the assay plates via Wako pintool station. The assay plates were incubated at room temperature for 10 min. Next, 1 uL of NKH477 at 200nM was added into the plates. After the assay plates were incubated at room temperature for an additional 30 min, 2.5 ul/well of cAMP-d2 and 2.5 ul/well of anti-cAMP-cryptate were added respectively into the assay plates using a Flying Reagent Dispenser. The plates were incubated at room temperature for 1 h. The fluorescence intensity in the plates was measured at 340 nm excitation and 665 & 620 nm emission by an Envision plate reader.
On the % scale 0 is the no-effect control and ±100 the full control effect; potency means the concentration at half of the fitted maximal effect.

Chain of D(2) dopamine receptor (Homo sapiens) (P14416 whole entry, looked up): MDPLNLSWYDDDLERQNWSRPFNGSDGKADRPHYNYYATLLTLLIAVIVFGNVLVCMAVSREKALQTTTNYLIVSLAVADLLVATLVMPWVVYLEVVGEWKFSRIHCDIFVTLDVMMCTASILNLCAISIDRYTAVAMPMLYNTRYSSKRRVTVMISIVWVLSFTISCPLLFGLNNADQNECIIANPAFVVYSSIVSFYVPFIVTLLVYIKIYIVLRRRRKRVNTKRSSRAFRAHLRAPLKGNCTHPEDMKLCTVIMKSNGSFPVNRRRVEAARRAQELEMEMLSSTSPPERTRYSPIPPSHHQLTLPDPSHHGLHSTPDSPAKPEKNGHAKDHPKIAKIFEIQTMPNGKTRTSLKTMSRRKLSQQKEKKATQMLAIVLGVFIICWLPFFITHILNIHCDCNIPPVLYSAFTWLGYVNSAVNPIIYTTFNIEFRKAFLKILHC

Structure (SMILES) | activation | Potency
COC(=O)C(C)O (stereo not given) | 1.78% (inactive) | 
NC(=O)NS(=O)(=O)c1ccc(N)cc1 | 3.79% [at 42.5 µM] (inactive) | 
Clc1cc(Cl)cc(Cl)c1 | 4.12% (inactive) | 
CCCCC1CCCCC(=O)O1 (stereo not given) | -1.19% (inactive) | 
CCCCC(=O)O[C@]1(C(=O)CO)[C@H](C)C[C@H]2[C@@H]3CCC4=CC(=O)C=C[C@]4(C)[C@@]3(F)[C@@H](O)C[C@@]21C | -7.39% [at 42.5 µM] (inactive) | 
c1ccc(CNc2ncnc3nc[nH]c23)cc1 | 0.0064% (inactive) | 
C=C(C)C(=O)OCCCC | -0.503% (inactive) | 
CC1CC(C)C(=O)C1=O (stereo not given) | -7.57% (inactive) | 
CSc1nc(NC2CC2)nc(NC(C)(C)C)n1 | -1.32% (inactive) | 
CC/C=C(\C)C=O | -0.16% (inactive) | 
OCCN1C[C@H](O)[C@@H](O)[C@H](O)[C@H]1CO | 1.94% [at 42.5 µM] (inactive) | 
OCCSc1ccccc1 | 11.4% (inactive) | 
Nc1cccc(S(=O)(=O)O)c1 | -4.15% (inactive) | 
C/C=C/C=C/CCCCCCCO | -20.6% (inactive) | 
CCCCCN(CCCOC)C(=O)C(CCC(=O)O)NC(=O)c1ccc(Cl)c(Cl)c1 (stereo not given) | -5.13% [at 42.5 µM] (inactive) | 
O=S(O)O | 2.66% [at 19 µM] (inactive) | 
NCc1ccco1 | 0.596% (inactive) | 
O=C1CCC(C2CCCCC2)CC1 | -0.498% (inactive) | 
CC(C)(C)NCC(O)c1cc(O)cc(O)c1 (stereo not given) | -18.6% [at 42.5 µM] (inactive) | 
CCCCCCCCCCCCCCCCCCO | -16.4% [at 42.5 µM] (inactive) | 

Structure (SMILES) | activation | Potency
CCOc1ccccc1N | 0.607% (inactive) | 
Nc1cccc2c(=O)[nH][nH]c(=O)c12 | 0.611% (inactive) | 
C=CC(=O)OCCCl | -4.31% (inactive) | 
CCCCC(CC)CN1C(=O)C2C3C=CC(C3)C2C1=O (stereo not given) | -17.9% (inactive) | 
O=[N+]([O-])c1ccc(CO)cc1 | 2.91% (inactive) | 
Clc1nnc(Cl)c2ccccc12 | 2.44% (inactive) | 
Nc1nc(Cl)nc2c1ncn2[C@@H]1O[C@H](CO)[C@@H](O)[C@@H]1F |  | 422 nM (active)
CC(C)(O)c1coc(S(=O)(=O)NC(=O)Nc2c3c(cc4c2CCC4)CCC3)c1 | -2.98% (inactive) | 
CCCCS | 1.05% (inactive) | 
CC(C)SCc1ccco1 | -0.344% [at 42.5 µM] (inactive) | 
FC(F)(F)C(F)(F)C(F)(F)C(F)(F)CCI | 1.42% [at 42.5 µM] (inactive) | 
CCOC(=O)OCC/C(SC(=O)OCC)=C(\C)N(C=O)Cc1cnc(C)nc1N | -6.73% [at 42.5 µM] (inactive) | 
O=C1N(c2ccccc2)c2ccccc2C1(Cc1ccncc1)Cc1ccncc1 | -3.82% [at 42.5 µM] (inactive) | 
Cn1c(N)c(N=O)c(=O)n(C)c1=O | -3.97% (inactive) | 
CCn1cc(C(=O)O)c(=O)c2cc(F)c(N3CCNCC3)nc21 | 9.79% [at 42.5 µM] (inactive) | 
CC1=C(CC=O)C(C)(C)CCC1 | -6.38% (inactive) | 
CC(=O)O[C@@H]1C(=O)O[C@@H]2[C@H]1OC(=O)[C@@H]2OC(C)=O | 12% [at 42.5 µM] (inactive) | 
C[C@H](N)C(=O)N[C@@H](C)C(=O)NC1[C@H]2CN(c3nc4c(cc3F)c(=O)c(C(=O)O)cn4-c3ccc(F)cc3F)C[C@@H]12 (stereo not given in full) | -2.68% [at 42.5 µM] (inactive) | 
COc1cc2c(cc1OC)C(=O)CC2 | 14.2% [at 42.5 µM] (inactive) | 
O=C(O)c1cc(N=Nc2ccc([N+](=O)[O-])cc2)ccc1O | 5.21% (inactive) | 
